Screens deposited in PubChem BioAssay by National Center for Advancing Translational Sciences (NCATS).
Hits are enriched below; roughly 3.3% of the tested compounds scored in any of these assays.
HCV inh – inhibitors of hepatitis C virus infection; Huh7.5.1 HCVcc-Cre infection, luciferase reporter, 44 h; Potency, µM (highest dose often 41.8 µM), without a hit: top-dose activity change, negative = inhibition, usual class: inhibitors; hit rate 3.4% among 340,000; active = well fitted inhibition curve with a large enough effect; inconclusive = small, poorly fitted or top-dose-only effect, or another doubt; inactive = no such curve, though single readings can be large or run the other way
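Infectious HCVcc-Cre (~0.5 moi) was added to cells just after compound, with cells seeded 4 h earlier at 1,000 per well. Luciferase activity after 44 h culture reported infection; substrate was incubated 15 min at room temperature before reading.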
Vaccinia mCherry – inhibitors of vaccinia virus infection (mCherry reporter signal) | Potency, µM (titrated, usually from 36.5 µM), for the others: at the highest dose activity change, negative = inhibition, actives largely listed as inhibitors | hit rate 0.63% among 310,000 | Vaccinia virus mCherry reporter infection, fluorescence; calls by dose curve; tested in A549 cells; note: nearly all actives have a fitted effect of over 35% in size
VACV Venus inh – inhibitors of vaccinia virus (Venus reporter); Potency, µM (titrated, usually from 36.5 µM), inactives show at the highest dose activity change, negative = inhibition, usual class: inhibitors; hit rate 0.46% among 330,000; Vaccinia virus Venus reporter expression, fluorescence; AID 720580; calls by dose curve; tested in A549 cells; note: nearly all actives have a fitted effect of over 30% in size
Active calls of the source: *; i = inactive; ? = inconclusive; . = not tested or not shown; [ ] = another dose, or the depositor's remark. % is set by controls: 0 for no effect and ±100 for the full control effect; potency is the fitted concentration of half-maximal effect.

SMILES	HCV inh	Vaccinia mCherry	VACV Venus inh
O=C(CCNS(=O)(=O)c1ccccc1)N1CCC(Cc2ccccc2)CC1	?	-19.4%	-14.1%
O=C(NC(=S)Nc1nc(-c2ccccc2)cs1)c1cccnc1	6.2%	?	-25.7%
N#CNC(=Nc1ccc(Cl)cc1)Oc1ccccc1	2.5%	-2.4%[7.34 µM]	1.8%[7.34 µM]
CC1Cc2ccccc2C[N+]1(C)CC(=O)c1ccc(I)cc1 (stereo not drawn)	.	45.7%	9.7%
CC(=O)c1cccc(OCc2cc(C(=O)N3CCC(N4CCCCC4)CC3)no2)c1	-29.9%	.	.
COc1ccc(OC)c(NC(=O)c2cc(S(=O)(=O)NCCc3ccc(Cl)cc3)ccc2F)c1	.	-13.0%	-16.1%
CN(C(=O)c1ccco1)c1nc(-c2ccc(Cl)cc2)cs1	0.6%	.	.
CCOc1ncccc1C(=O)NCc1ccc(C)cc1	9.7%	-8.8%	-15.3%
CCCn1c2c(c(O)c(C(=O)Nc3ccc(OC)cc3)c1=O)CCCC2	11.2µM*	.	8.2%
CCN1CCN(Cc2ccc(NC(=O)c3ccc(C)c(NC(=O)c4c[nH]c5cc(C(F)(F)F)ccc5c4=O)c3)cc2C(F)(F)F)CC1	?	?	14.1µM*
CC(C)(Oc1ccc(Cl)cc1)C(=O)NCc1ccc(S(N)(=O)=O)cc1	-9.5%	i	-11.3%
COc1ccc2cc(C3=CCCCC3)ncc2c1	-16.2%	-21.7%	-12.3%
COC(=O)c1sc2cccc(F)c2c1S(=O)(=O)NCc1ccccc1Cl	.	7.8%	5.0%
CC(=O)OCc1c(-c2ccccc2)c2cc([N+](=O)[O-])ccc2n1C	12.6µM*	-13.7%	-20.1%
CCN(C(=O)Cn1nc(Cc2cccnc2)c2ccccc2c1=O)c1ccccc1F	.	-17.6%	-3.8%
COCCNc1nnc(SCC(=O)Nc2sc3c(c2C(=O)c2ccccc2)CCCC3)s1	2.51µM*	-21.8%	?
CCOc1ccc(-c2c(C)n(-c3ccc(OCC)cc3)c3[n+]2CCCCC3)cc1	2.51µM*	-19.7%	-18.1%
COC(=O)C1=C(c2ccc(OC(F)(F)F)cc2)C[C@@H]2CC[C@H]1N2C(=O)N1CCCC1	12.6µM*	-14.4%	?
Cn1c(=O)c2c(nc(Cc3ccccc3)n2C)n(C)c1=O	18.8%	i	-11.9%
COc1cccc(CNc2cccc3cccnc23)c1O	-3.4%	.	.
O=C(NCc1ccc(Cl)cc1)c1cc2c(s1)-c1ccccc1SC2	.	-13.2%	-11.5%
CCCOc1ccc(OCCSc2nnc(N)s2)cc1	-10.3%	.	-24.3%
CSc1ccc(CCNC(=O)c2cc3n(n2)CCCN(Cc2ccc(C)cc2)C3=O)cc1	.	-8.4%	-15.7%
O=C(Nc1ccccc1F)c1cnn2c1NC(=C1CC1)C=C2C(F)F	.	i	-5.2%
C[C@H](O)[C@@H]1C(=O)N2CCc3ccc(-c4cccc(F)c4)cc3[C@@H]2C[C@@H]1N(C)C(=O)Nc1ccccc1	-15.5%[8.37 µM]	-11.1%	-6.3%
SMILES	HCV inh	Vaccinia mCherry	VACV Venus inh
CCNC(=S)NN=C1c2ccccc2-c2ccccc21	15.8µM*	-23.3%	-19.3%
Cc1ccc(NC(=O)COc2ccccc2C(=O)Nc2ccccc2)cc1Cl	-8.9%	-13.7%	-8.8%
COc1ccc(OC)c(CCNC(=O)c2ccc(CS(=O)Cc3ccc(Cl)cc3)o2)c1 (stereo not drawn)	10µM*	.	.
CC(C)(C)C(=O)COC(=O)C1=NN(c2ccccc2)C(=O)CC1	25.6%	2.5%	3.6%
Cc1nn2c(c1-c1ccc(Cl)cc1)N=C(c1ccco1)CC2c1ccccc1 (stereo not drawn)	2.51µM*	?	-20.1%
CC(=O)c1ccc(C(=O)N2CCCC(c3nc(SCc4ccccn4)ncc3C)C2)cc1 (stereo not drawn)	.	-29.3%	-19.6%
COc1ccc(NS(=O)(=O)c2cc(NC(=O)c3ccco3)ccc2N2CCCC2)cc1	10µM*	-17.2%	-7.1%
Cn1c(N)c(C(=O)COC(=O)Cc2ccc(Cl)cc2)c(=O)n(C)c1=O	-14.8%	i	-6.6%
CCCCn1c(/N=C/c2cc(OC)ccc2O)nc2ccccc21	-4.5%	?	3.55µM*
CCOC(=O)c1c(NC(=O)c2ccccc2Cl)sc2c1CCCC2	.	-7.6%	-3.4%
COc1cc(C2N=C(N)Nc3nc4ccccc4n32)ccc1OCC(=O)O (stereo not drawn)	.	4.1%	-0.6%
C=C(C)CN(CC)c1nc(N)c2c(N)nc3c(c2c1C#N)CC(=O)N3C12CC3CC(CC(C3)C1)C2	3.98µM*	?	-24.4%
Cc1cc2c(cc1NC(=O)c1ccc(C(C)(C)C)cc1)n(C)c(=O)c(=O)n2C	.	-15.3%	-2.3%
CCOc1ccc(NC(=O)C(C)Oc2ccccc2C(=O)Nc2ccc(C)c(Cl)c2)cc1 (stereo not drawn)	11.2µM*	.	.
COc1cc(/C=C2/SC(=Nc3ccc(O)cc3)NC2=O)cc(OC)c1O	?	i	107.4%
Cc1c(C(C)C)c(=O)n(-c2ccc(S(=O)(=O)N3CCOCC3)cc2)n1C	-9.9%	-8.3%	-13.4%
N=c1c(-c2nc3ccccc3[nH]2)cc(C(=O)c2ccco2)nn1-c1ccccc1	7.94µM*	.	.
COc1c(C)cc(NS(=O)(=O)c2ccc3c(c2)OCCO3)cc1C	.	-20.5%	-12.6%
O=C(CSc1nc2[nH]ncc2c(=O)[nH]1)Nc1ccc(Cl)cc1	14.6%	-15.6%	-1.1%
O=C(Nc1ccc(N2CCOCC2)cc1)c1ccc(Cl)c(S(=O)(=O)N2CCCC2)c1	6.31µM*	.	.
CCCCN1C(=O)Cc2c1nc(N)c1c(N)nc(N(CCC)CCC)c(C#N)c21	3.98µM*	-5.6%	-6.3%
C=CC[C@H](CC(=O)N(CCO)Cc1ccccc1)C(=O)N[C@H](COC(=O)[C@@H](CC=C)CC(=O)OC(C)(C)C)Cc1ccccc1	?	-0.9%	?
Cc1c(C(=O)NCC2CCCN(C)C2)cnn1-c1ncc2c(n1)-c1ccccc1CCC2 (stereo not drawn)	.	-15.3%	-12.3%
COC(=O)c1ccc2c(=O)n(Cc3ccc(C(=O)NC(C)C)cc3)c(=S)[nH]c2c1	7.94µM*	-10.9%	-13.9%
COC(=O)c1c(NC(=O)c2ccc(S(=O)(=O)N3CCCCC3)cc2)sc2c1CCN(C)C2	.	-15.8%	-11.4%
SMILES	HCV inh	Vaccinia mCherry	VACV Venus inh
CCOc1ccccc1N(C)C(=O)c1sc2nc3n(c(=O)c2c1C)CCCC3	.	-0.6%	-7.2%
Cc1ccc(-c2ccnc(-n3ncc(C(=O)N4CCCCC4c4cccnc4)c3C3CC3)n2)o1 (stereo not drawn)	.	-6.7%	?
CCn1c(=O)c(C(=O)NNC(=O)c2ccccc2F)c(O)c2ccccc21	?	?	-11.8%
Cc1ccc(CCNC(=O)C(CC(C)C)NS(=O)(=O)c2ccc3c(c2)oc(=O)n3C)cc1 (stereo not drawn)	.	-12.1%	-1.2%
Cc1ccc(S(=O)(=O)Nc2ccc(-c3csc(-c4ccccc4)n3)cc2)cc1	10µM*	?	-29.9%
Cc1cc(C)c2nc(NC(=O)c3ccc(S(=O)(=O)N4CCCC4)cc3)sc2c1	.	-9.7%	-14.1%
O=S(=O)(c1ccc(C(F)(F)F)cc1)N1CCN(c2nc(-c3ccccc3)nc3ccccc23)CC1	.	-13.9%	-10.8%
FC(F)(F)C(F)(F)C(F)(F)c1nc2ccccc2[nH]1	.	15.6%	4.6%
COc1ccc(S(=O)(=O)N2CCN(c3ccccc3)CC2)cc1-c1noc(C)n1	.	-12.4%	-7.2%
